aSyn 5UTR act – Activators via SNCA 5'UTR binding, MLPCN | activity score, % (tested at 7.5 µM), hits read low | 300,000 tested, 7.1% active | alpha-synuclein 5'UTR reporter, activators screen | AID 1814, 2009; in the data active = activity score below about -60%
Each line names hits and unclear results; the compound was inactive in the other large screens. Only a sample is shown.

Cc1ccc(-n2nnnc2SCC(=O)Nc2sc(C)c(C)c2C#N)cc1C	aSyn 5UTR act -71
CC[C@H](CO)Nc1nc(Nc2cccc(Cl)c2)c2ncn(C(C)C)c2n1	none
O=C1/C(=C/c2cccnc2)Oc2cc(OS(=O)(=O)c3ccccc3)ccc21	aSyn 5UTR act -82
Cc1ccccc1C(=O)N/N=C/c1ccc([N+](=O)[O-])s1	none
CCC(=O)Nc1ccc2c(c1)C(=O)c1ccccc1C2=O	aSyn 5UTR act -244.6
COc1cccc(C(=O)N/N=C(/c2ccccc2)c2ccccn2)c1	none
Cc1ccc(C)c(OCCn2cc(/C=C(\C#N)C(=O)NCc3ccco3)c3ccccc32)c1	none
COc1ccc(C(=O)Nn2c(SCC(=O)NCc3ccco3)nc3ccccc3c2=O)cc1	none
O=C(N/N=C/c1sc(=O)n(-c2ccccc2)c1Cl)c1ccccc1	aSyn 5UTR act -83.9
CCc1ccc2[nH]c(C(=O)Nc3ccc4c(c3)OCO4)cc2c1	aSyn 5UTR act -94
CCN(CC)S(=O)(=O)c1ccc2c(c1)nc(-c1ccccn1)n2C	aSyn 5UTR act -73.2
COC(=O)c1cc(C)ccc1OCc1ccc([N+](=O)[O-])cc1	aSyn 5UTR act -79
O=C(Nc1ccc2c(c1)CCC2)c1cnccn1	aSyn 5UTR act -175
N=C1CCCN1CC(=O)c1ccc(Br)cc1	aSyn 5UTR act -87.5
CCOc1ccc(NC2=C(Cl)C(=O)N(Cc3ccccc3)C2=O)cc1	aSyn 5UTR act -119.1
CCn1c2ccccc2c2cc(NC(=O)c3cccc(OC)c3)ccc21	aSyn 5UTR act -179.7
O=C(Nc1ccccc1)Nc1ccc(Br)cc1F	aSyn 5UTR act -163
CCCNC(=O)OCCC12CC3CC(CC(C3)C1)C2	aSyn 5UTR act -92
CC(=O)c1c(C)[nH]c(C(=O)OCc2ccccc2)c1C	aSyn 5UTR act -145.2
COc1ccc(CNC[C@@H](CCCCN(C)Cc2ccc(OC)cc2)N2C[C@H](c3ccccc3)N(CCc3ccc(Cl)c(Cl)c3)C(=O)C2=O)cc1	none
O=c1[nH]c(/C=C/c2ccc(Br)cc2)nc2ccccc12	aSyn 5UTR act -168.8
COC(=O)c1sccc1NC(=O)COc1ccc(F)cc1Cl	aSyn 5UTR act -98.6
COc1n[nH]c(C(=O)Nc2nc3ccccc3s2)c1[N+](=O)[O-]	aSyn 5UTR act -79
CCn1c(-c2ccc(F)cc2)cnc1SCC(=O)N1CCc2ccccc21	aSyn 5UTR act -85.4
O=C(c1ccc(S(=O)(=O)c2ccccc2Cl)c([N+](=O)[O-])c1)N1CCCCCC1	aSyn 5UTR act -97.9
COc1ccc(C2C(=O)c3ccccc3C2=O)cc1	aSyn 5UTR act -82.7
COc1ccc(-c2nnc(NC(=O)c3ccco3)s2)cc1	aSyn 5UTR act -122
CNC(C)C#Cc1ccc2c(=O)c3ccccc3oc2c1 (centres undefined)	aSyn 5UTR act -244
COC(=O)Cc1[nH]n(-c2nc3ccccc3s2)c(=O)c1C(C)=Nc1ccc(C)cc1	none
O=C1/C(=C/c2ccccc2)Oc2cc(OC(=O)N3CCOCC3)ccc21	aSyn 5UTR act -110
Nc1nn(-c2cccc(F)n2)cc1-c1ccccc1	aSyn 5UTR act -112.7
C(=N/Nc1nc(-c2ccccc2)cc(-c2ccccc2)n1)/c1cccnc1	aSyn 5UTR act -121
Cc1ccc(Nc2nc(C)cs2)cc1	aSyn 5UTR act -125
Cc1cccc(N(C)C(=O)c2cc3cc4ccc(C)cc4nc3o2)c1	aSyn 5UTR act -605.5
c1ccc(CCNc2nc3ccccc3s2)cc1	aSyn 5UTR act -81
CCc1ccc(Nc2nnc(SCC(=O)Nc3sccc3C(N)=O)s2)cc1	aSyn 5UTR act -86
COc1ccc2c(=O)c(-c3ccc(OC)c(OC)c3)coc2c1	aSyn 5UTR act -97
COc1cccc(CN=C2Nc3ccccc3CS2)c1	aSyn 5UTR act -142.0
CCN(CC)CCCNC(=O)CCC(=O)Nc1ccc2nc(N3CCC(C)CC3)cc(C)c2c1	aSyn 5UTR act -62
Cc1ccc2nc(-c3ccc(NC(=O)CSCC(=O)O)cc3)sc2c1	aSyn 5UTR act -197
COc1ccc(CCNC(=O)c2nonc2N)cc1	aSyn 5UTR act -85.1
O=C(Nc1ncc([N+](=O)[O-])s1)c1ccc2c(c1)OCO2	none
N/C(=N\OC(=O)c1ccccc1Cl)c1ccncc1	aSyn 5UTR act -107
COc1ccc(-c2cc(C(=O)Nc3cc(C)ccc3O)no2)cc1	aSyn 5UTR act -132
O=C(N/N=C/c1sc2ccccc2c1O)c1cccc2ccccc12	none
CCC(=O)NC(c1cccs1)c1cc(Cl)c2cccnc2c1O (centres undefined)	none
COC(=O)c1sccc1NC(=O)c1ccc(Br)s1	aSyn 5UTR act -66.9
O=C(NC(=O)c1ccccc1O)c1ccc(C(F)(F)F)cc1	aSyn 5UTR act -69
Cc1[nH]c2ccc(C(=O)NC3CCC(C)CC3)cc2c1C (centres undefined)	aSyn 5UTR act -148
Cc1ccc(C(=O)Nc2cccc(C(=O)O)c2)cc1	none
Cc1ccc(-c2csc3nc4c5ccccc5c(NCCCN(C)C)nn4c(=O)c23)cc1	none
Cc1cc2c(cc1C)CN(c1ccccc1)C2	aSyn 5UTR act -90
O=C(NC(=S)Nc1ccccn1)c1cccc([N+](=O)[O-])c1	aSyn 5UTR act -89

Screening results deposited in PubChem BioAssay by Broad Institute.
